Screening data (PubChem)
ELG1 DNA repair: ELG1-dependent DNA repair inhibition; AID 504467; 2.3% of 330,000 active; Potency, µM (titrated, usually from 46.1 µM), actives largely listed as inhibitors; HEK293T ELG1-luciferase reporter, luminescence, 16 h; DNA damage induced by 5-fluorouridine; further: nearly all actives have a fitted effect of over 55% in size
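In this reporter screen, reduction of luminescence relative to DMSO vehicle indicated activity. Compounds and 5-fluorouridine were added together to 2,000 cells per well, incubated for 16 hr at 37 °C, then developed with ONE-Glo.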
NPC1 promoter act: activators of NPC1 promoter | 2.4% of 320,000 active | Huh7 NPC1 promoter luciferase reporter, 24 h | Potency, µM (titrated, usually from 9.22 µM), hits mostly activators | AID 485313; further: nearly all actives have a fitted effect of over 60% in size
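Compounds in DMSO were transferred onto Huh7 NPC1-luciferase reporter cells pre-incubated 2 h; after 24 h at 37 °C, Amplite reagent was dispensed and luminescence recorded 10 min later.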
Rab9 prom act: activates the Rab9 promoter | Huh7 Rab9 promoter-luciferase reporter, luminescence, 24 h | Potency, µM (titrated, usually from 9.22 µM), actives largely listed as activators | 2.8% of 320,000 active; further: nearly all actives have a fitted effect of over 60% in size
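Luminescence read-out: Huh7 cells stably expressing Rab9-luciferase, treated 24 h with compound at 37 °C, then lysed with luciferase reagent for 10 min at ambient before reading.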
ELG1 genotoxic: induces genotoxicity in HEK293T cells with luciferase-tagged ELG1. HEK293T ELG1-luciferase reporter, luminescence, 16 h. Potency, µM (top dose mostly 46 µM), most hits filed as activators. 1.3% of 330,000 active. AID 504466; further: nearly all actives have a fitted effect of over 60% in size
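Luminescence read-out: rising ELG1-luciferase signal, reflecting elevated ELG1 protein under genetic stress, flags genotoxic compounds. Cells were treated for 16 hr at 37 °C before ONE-Glo detection.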
FLuc modulator: inhibits or activates purified firefly luciferase, miR-21 counter-screen. P08659. purified FLuc, Km substrates, luminescence inhibition. Potency, µM (doses to about 57.5 µM), usual class: inhibitors. 6.9% of 360,000 active. AID 588342; further: nearly all actives have a fitted effect of over 55% in size
Target sequence (P08659 whole entry, looked up): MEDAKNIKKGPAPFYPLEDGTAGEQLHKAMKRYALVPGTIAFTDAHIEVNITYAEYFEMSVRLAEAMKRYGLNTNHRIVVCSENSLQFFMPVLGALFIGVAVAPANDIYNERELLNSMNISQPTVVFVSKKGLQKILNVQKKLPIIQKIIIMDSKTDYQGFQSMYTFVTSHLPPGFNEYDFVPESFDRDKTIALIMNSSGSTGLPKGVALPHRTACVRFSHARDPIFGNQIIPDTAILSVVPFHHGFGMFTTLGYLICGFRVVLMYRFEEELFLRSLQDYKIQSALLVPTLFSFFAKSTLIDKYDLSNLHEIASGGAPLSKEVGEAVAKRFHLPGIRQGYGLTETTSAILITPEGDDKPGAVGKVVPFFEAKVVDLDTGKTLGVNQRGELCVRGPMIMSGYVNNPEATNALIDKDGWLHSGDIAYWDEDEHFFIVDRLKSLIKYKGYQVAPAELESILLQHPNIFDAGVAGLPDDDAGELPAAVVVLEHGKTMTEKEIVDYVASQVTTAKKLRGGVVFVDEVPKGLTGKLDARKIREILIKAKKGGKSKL
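Purified P. pyralis luciferase, 10 nM final, with Km-level 10 uM D-luciferin and 10 uM ATP in 50 mM Tris acetate pH 7.5, 10 mM Mg acetate, 0.01% Tween-20, 0.05% BSA; 6-point qHTS titration about 60 µM downward; luminescence read.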
SMN2 splice enh: SMN2 splice variant enhancement; HEK293 SMN2-luciferase splicing reporter, luminescence, 30-36 h; Potency, µM (series often up to 46.1 µM), usual class: activators; 2.8% of 210,000 active; AID 1458; further: nearly all actives have a fitted effect of over 55% in size
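HEK293 cells carry an SMN2 […]–luciferase reporter in which exon 7 inclusion puts luciferase in frame. Cells were plated 10-12 h before compound addition, then incubated 30-36 h at 37C. ONE-Glo luminescence was read; sodium butyrate at 4.5 mM final served as control.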
Hits are given with their value; n = inactive; u = inconclusive; x = no result shown; [ ] = remark or other dose. In the library only some 9.2% were active in any assay of this set; here they are far more common. The call rests on the fitted dose curve; in most records, active means well fitted curve in the direction sought with a large enough effect; inconclusive means small, poorly fitted or top-dose-only effect, or another doubt; inactive means no such curve, though single readings can be large; an effect the other way counts as inactive or inconclusive.

SMILES	ELG1 DNA repair	NPC1 promoter act	Rab9 prom act	ELG1 genotoxic	FLuc modulator	SMN2 splice enh
Cc1nc(C(C)NC(=O)c2cc(COc3ccc(C)c(C)c3)on2)c(C)s1 (centres undefined)	u	2.8µM	3.2µM	u	9.5µM	x
Cc1ccc(-c2nnc(-c3ccc4c(c3)OCO4)o2)cc1	u	1µM	0.71µM	6.5µM	1.3µM	11µM
Cc1ccc(C(=O)NCC(=O)OCC(=O)Nc2cc(S(=O)(=O)N3CCOCC3)ccc2C)cc1	n	n	n	n	u	x
O=[N+]([O-])c1ccc(S(=O)(=O)Nc2cccc(-c3ccc(N4CCOCC4)nn3)c2)cc1	u	u	n	u	3.4µM	x
COC(=O)c1c(-c2ccc(OC)cc2)sc2cc3c(cc12)OCO3	u	u	n	u	9.5µM	x
CCOc1ccc(C(=O)Nc2ccc3c(c2)OCCO3)cc1Br	x	x	x	x	1.3µM	16µM
Fc1ccc(C2=CC(c3ccc(F)cc3)n3c(nc4ccccc43)N2)cc1 (centres undefined)	x	x	x	x	11µM	x
CC(=C/c1ccccc1)/C=N/NC(=O)c1ccccn1	u	0.447µM	0.447µM	u	0.601µM	x
O=C(Nc1ccc2nc[nH]c2c1)c1ccco1	u	n	u	u	19µM	n
O=C(NNc1nc(-c2ccccc2)cs1)c1ccccc1	u	n	n	n	u	n
COc1ccc(CNC(=O)COC(=O)c2cccs2)cc1	n	n	n	n	24µM	x
CCOc1ccc2nc(NC(=O)c3cccnc3)sc2c1	u	1.58µM	0.891µM	u	1.51µM	7.94µM
Fc1ccc(-c2cnc(-c3cccs3)o2)cc1	u	4µM	3.5µM	u	6µM	n
CS(=O)(=O)N1CCN(c2ccc(NC(=O)c3ccc(-c4ccc(Cl)cc4)o3)cc2)CC1	u	n	n	n	n	n
Cc1sc(-n2cccc2)c(C(C)NC(=O)Nc2cccc(C(F)(F)F)c2)c1C (centres undefined)	x	x	x	x	n	n
COc1ccc(C(=O)COC(=O)c2ccc3c(c2)NC(=O)CS3)c(OC)c1	u	n	n	n	n	x
CCC(=O)N(Cc1cc2ccccc2[nH]c1=O)C(C)C	n	n	n	23µM	n	n
CC(C)n1cc(/C=N/Nc2ccc(C(=O)O)cc2)c2ccccc21	u	n	n	u	6µM	x
COc1c(C(=O)Nc2ccc(Cc3ccncc3)cc2)ccc2ccccc12	u	n	n	n	19µM	n
CC(C)(C)n1nc2c(c1NC(=O)COc1ccc(F)cc1)CS(=O)(=O)C2	n	n	n	n	n	x
CC1CC1C(=O)N1CCN(S(=O)(=O)c2cccc(F)c2)CC1 (centres undefined)	n	n	n	n	n	x
Cc1ccc(/C=N/NC(=O)c2csc3c2CCCC3)cc1	u	n	n	u	10.7µM	n
Cc1ccccc1N=Nc1c(C)[nH]n(C(N)=S)c1=O	u	n	n	n	u	n
CC(=O)Nc1ccc(N/C=C/C(=O)c2ccc(C)cc2)cc1	u	u	n	n	n	x
Cc1cccc(N2CCN(C(=O)CSc3ccc4c(c3)OCCO4)CC2)c1C	11µM	n	n	n	n	x
SMILES	ELG1 DNA repair	NPC1 promoter act	Rab9 prom act	ELG1 genotoxic	FLuc modulator	SMN2 splice enh
Cc1cc(=O)[nH]c2nnc(SCCC(C)C)n12	x	x	x	x	n	x
CCOc1ccccc1NC(=O)Cn1c(=O)n(Cc2ccccc2)c(=O)c2c(C)c(C)sc21	x	x	x	x	n	n
Cc1nn(-c2ccccc2)c(C)c1/C=N/NC(=O)CSc1nnc(SCc2ccc(Cl)cc2)s1	u	n	n	n	9.53µM	n
CCC(Sc1nc2c(sc3ccccc32)c(=O)n1CCCC(=O)NC1CCCC1)C(=O)Nc1cccc(OC)c1 (centres undefined)	x	x	x	x	n	n
COc1ccc(OCc2cc(C(=O)N3CCCCCCC3)no2)c(Cl)c1	u	n	n	u	u	x
Cc1ccc(NC(=O)C2CCN(c3nc(-c4ccc(C(C)C)cc4)no3)CC2)c(Cl)c1	x	x	x	x	21.3µM	x
Fc1ccc(-c2csc(-c3cccnc3)n2)cc1F	u	u	u	n	u	x
CC(=O)c1ccc(S(=O)(=O)Nc2cccc(-c3ccc(N4CCCCC4)nn3)c2)cc1	x	x	x	x	1.5µM	x
CC1=CC2=NC(=O)/C(=C\c3cccn3CCOc3cccc(C)c3)C(=N)N2O1	23µM	n	n	n	n	u
O=C1NC(=O)c2cc(Br)cc3cccc1c23	n	n	n	n	n	n
